# Assay outcomes from PubChem BioAssay.
# Most compounds without a hit are left out; they make up all but 10% or so of the library.
# 3T3 cytotox – kills NIH 3T3 cells. Potency, µM (doses to about 96.7 µM), inactives show at the highest dose activity change, negative = cytotoxicity, most hits filed as inhibitors. NIH 3T3 viability, CellTiter-Glo ATP luminescence, 48-72 h. 4.3% of 94,000 active. AID 1345082; further: nearly all actives have a fitted effect of over 55% in size
#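 First NIH 3T3 cells are plated at 400 cells/well; next compound is pinned in; then plates incubate 48 or 72 hr at 37 °C; finally CellTiter-Glo is added and luminescence read after 10 min.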
# hNpr1 antagonist – human Npr1 receptor antagonism. P16066. HEK293 hNpr1 GloSensor cGMP, ANP-stimulated luminescence. Potency, µM (highest dose often 46.3 µM), for the others: at the top dose activity change, negative = inhibition, most hits filed as inhibitors. 1.6% of 76,000 active; calls by dose curve; further: nearly all actives have a fitted effect of over 60% in size
#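 Compound pre-incubated 30 min at room temperature on GloSensor-loaded HEK293 cells stably carrying hNpr1 and the pGS-40F cGMP biosensor. Stimulation uses hNppA at 0.1 nM final; luminescence is taken at baseline and 20 min post-agonist.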
# GPT2 inhibitor – blocks human glutamate pyruvate transaminase 2 | Recombinant GPT2, coupled pyruvate oxidase/HRP Amplex Red fluorescence | Potency, µM (series often up to 57.7 µM), for the others: at the top dose activity change, negative = inhibition, actives largely listed as inhibitors | AID 1671188 | 0.25% of 100,000 active | Q8TD30; further: nearly all actives have a fitted effect of over 60% in size
#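 GPT2 10ng/uL, a-KG 250uM, L-Ala 2mM, HEPES pH7.5 + 0.0001% Tween; 30 min RT. Then Amplex mix (PO/HRP/ThPP), 30 min RT dark, fluorescence. AOA 50uM used as positive control.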
# HEK cytotox – HEK 293 cell cytotoxicity | AID 1345083 | HEK 293 viability, ATP luminescence (CellTiter-Glo), 48-72 h | 6.6% of 94,000 active | Potency, µM (series often up to 115 µM), for inactives: at the highest dose activity change, negative = cytotoxicity, usual class: inhibitors; further: nearly all actives have a fitted effect of over 60% in size
#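 Read-out: CellTiter-Glo ATP luminescence. Cells: HEK 293, 250 cells/well. Exposure: 48 or 72 hr, 37 degree Celsius.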
# FLuc inh – Photinus pyralis luciferase inhibition. Potency, µM (series often up to 115 µM), most hits filed as inhibitors. AID 1347043. 2.5% of 76,000 active. purified P. pyralis luciferase, luminescence, biochemical; further: nearly all actives have a fitted effect of over 65% in size
# Target sequence (P08659 whole entry, looked up): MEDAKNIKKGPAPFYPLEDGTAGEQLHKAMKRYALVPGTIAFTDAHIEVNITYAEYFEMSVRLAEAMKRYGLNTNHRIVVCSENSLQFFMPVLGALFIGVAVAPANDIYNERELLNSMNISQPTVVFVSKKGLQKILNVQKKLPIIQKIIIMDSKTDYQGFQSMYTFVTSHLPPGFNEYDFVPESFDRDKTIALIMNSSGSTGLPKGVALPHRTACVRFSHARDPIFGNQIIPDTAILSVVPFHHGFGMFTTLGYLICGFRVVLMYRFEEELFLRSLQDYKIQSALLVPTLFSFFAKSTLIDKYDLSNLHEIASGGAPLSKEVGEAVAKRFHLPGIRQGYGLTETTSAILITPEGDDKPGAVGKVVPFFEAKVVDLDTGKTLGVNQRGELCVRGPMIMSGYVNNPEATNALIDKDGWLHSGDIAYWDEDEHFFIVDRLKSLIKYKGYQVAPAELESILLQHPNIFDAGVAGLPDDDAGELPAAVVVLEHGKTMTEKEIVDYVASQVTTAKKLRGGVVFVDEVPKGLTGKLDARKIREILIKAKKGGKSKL
#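 Purified 10nM P. pyralis luciferase with 10uM D-luciferin and 10uM ATP in 50mM Tris acetate pH 7.5, 10mM Mg acetate, 0.01% Tween-20, 0.05% BSA. qHTS titration; luminescence read by CCD imager.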
# The depositor's hits bear a star; i = inactive; ? = inconclusive; . = no result given; [ ] = another dose, or the depositor's remark. Unless noted, the call rests on the fitted dose curve; in most records, active means well fitted curve in the direction sought with a large enough effect; inconclusive means small, poorly fitted or top-dose-only effect, or another doubt; inactive means no such curve, though single readings can be large; an effect the other way counts as inactive or inconclusive. On the % scale 0 is the no-effect control and ±100 the full control effect; potency means the concentration at half of the fitted maximal effect.
SMILES,3T3 cytotox,hNpr1 antagonist,GPT2 inhibitor,HEK cytotox,FLuc inh
Cc1noc2c(NCc3cccnc3)cc(-c3cccc(C(F)(F)F)c3)nc12,79µM*,-5%[70.6 µM],-16%[88.5 µM],100µM*,i
Cc1cc(N2CCC(NC(=O)c3ccc4[nH]ccc4c3)C2=O)ccc1F (stereo not given),-13%,-11%,i,-17%,?
CC(C)(C)C(=O)N1CCCC(C(=O)N2CCC(c3nc4ccncc4[nH]3)CC2)C1 (stereo not given),-6%,.,-2%,0%,.
Cc1nn(-c2ccccc2)c2c1C(C1CC1)N(C1CCN(Cc3ccccc3C(F)(F)F)CC1)C2=O (stereo not given),-15%,.,.,-17%,.
NC(=O)c1cccnc1N1CCC(n2cc(-c3ccccc3Cl)nn2)CC1,-24%,-9%,?,79µM*,i
O=C(NCc1ccc(F)cc1)c1nc(-c2ccccc2)c2cnccn12,?,.,5%,?,.
Cc1nn2c(c1-c1ccccc1N1CCCC1)N(C(=O)C1CCOCC1)CCC2,?,-2%[70.6 µM],i,100µM*,i
O=C(C[C@@H]1CCNC[C@@H]1Cc1cc(-c2ccc(F)cc2)on1)N1CCC(Cc2ccccc2)CC1,20µM*,1%,-3%,32µM*,i
COC(=O)NC1CCCN(Cc2ccc(-c3cc(C)cc(C)c3)cc2)C1 (stereo not given),45µM*,.,-30%[88.5 µM],40µM*,.
O=C(NCCc1ccccc1F)c1ccc2oc(-c3ccnc(Cl)c3)nc2c1,-22%,.,i,-6%,.
COc1ccc(F)cc1-c1ccc(CN2CCC(NC(=O)c3ccc(NC(C)=O)cc3)C2)cc1 (stereo not given),20µM*,.,.,?,.
COCCOC1CN(C2CCN(C(=O)c3cc(C)nn3C)CC2)C12CCCCC2 (stereo not given),-8%,.,-16%,i,.
Cc1cc(C)c(CNC(=O)c2cc(-c3cccnc3)cc3c2OCCN3C(C)C)c(=O)[nH]1,?,0%[70.6 µM],i,100µM*,i
CCN(C(=O)CN1C(=O)C(c2ccccc2)=NC12CCCCC2)c1cccc(C)c1,?,-6%,i,40µM*,i
CC1=C(C(=O)OC(C)C)C(c2ccccc2Cl)CC(=O)N1Cc1cccc(F)c1 (stereo not given),?,3%,i,32µM*,i
CNC(=O)CCn1ncc2cc(OCc3ccccc3-c3ccc(F)cc3C)ccc21,50µM*,-22%[70.6 µM],3%[88.5 µM],?,i
O=C(NCCc1c[nH]c2ccccc12)c1cnc2c(c1)N(C(=O)CCc1ccccc1)CCC2,?,2%,-15%,?,i
COc1cccc(CN2CC(O)CN(C(=O)OCC(C)C)CC2=O)c1OC (stereo not given),?,.,.,-11%,.
COc1cc(OC)cc(C(=O)N2CCC(c3n[nH]c(=O)n3Cc3ccc(F)cc3)CC2)c1,18µM*,0%,1%,1%,i
COc1ccccc1-c1ccc(C(=O)N2CCC(C(=O)NCc3cccc(F)c3)CC2)cc1,?,.,-9%,?,.
CN(C)c1ccc(CNC(=O)C2(c3ccc(NS(C)(=O)=O)cc3)CCCCC2)cc1,-28%,1%,i,?,i
O=S(=O)(NCC1CN(CC2CC2)CC12CCCCC2)c1cccc(F)c1 (stereo not given),-24%,.,i,?,.
CC(=O)Nc1cccc(-c2ncc3c(n2)OCCN(c2ccccc2)C3=O)c1,18µM*,4%[70.6 µM],2%[88.5 µM],-6%[172 µM],28µM*
O=C(CC1CCCCC1)N1CCCC(CN2CCCC2)C1 (stereo not given),-14%,7%,-11%,-1%,i
CCN1CCN(Cc2cc(C)cc(CN(C)Cc3ccccn3)c2C)CC1,-30%,-1%,5%,-8%,i
SMILES,3T3 cytotox,hNpr1 antagonist,GPT2 inhibitor,HEK cytotox,FLuc inh
CN(CCCN1CCCCCC1)c1nc(-c2ccncc2)nc2c1cnn2C,32µM*,10%,i,?,i
O=C(CC1CCCCC1)N1CCC2(CC1)CC(N(Cc1ccc(F)cc1)C1CC1)CCO2 (stereo not given),?,3%,i,50µM*,i
O=c1n(-c2ccc(F)cc2F)nc2n1CCN(Cc1ccc(F)cc1)C2,?,19%,i,50µM*,i
CC1=NS(=O)(=O)N(C)C=C1C(=O)OCc1nc(-c2ccc(Cl)cc2)no1,-29%,10µM*,-2%,?,?
NC(=O)N1CCCC(C(=O)NCCc2noc(-c3ccccc3)n2)C1 (stereo not given),i,2%,-6%,5%,i
O=C(Nc1cc(F)cc(F)c1)C1CCN(C(=O)c2ncn3c2COC(c2ccc(F)cc2)C3)CC1 (stereo not given),?,?,i,?,35µM*
COc1ccc(OCC2(C)COc3ccc(C(=O)N(C)C)cc3N2)cc1 (stereo not given),-30%[138 µM],?,-17%[88.5 µM],?,i
CC(=O)N1CCCN(c2ccc3nnc(C4CC4)n3n2)CC1,-9%[138 µM],.,.,2%[172 µM],.
CCN1CCN(c2ccc3nnc(C4CCC4)n3n2)CC1,-15%,0%,-7%,-2%,i
C[S+](=O)([O-])c1ccc(-c2nccc3c(=O)cc(-c4ccncc4)oc23)cc1,32µM*,-6%[70.6 µM],0%[88.5 µM],?,i
CCc1cccc(-n2nnnc2N2CCN(C(=O)Cc3ccc(C)c(F)c3)CC2)c1,?,.,2%,?,.
COc1ccc(-c2ccnc(N[C@H]3CO[C@H]4[C@@H]3OC[C@H]4OCC(=O)N(C)C)n2)cc1,?,-2%[70.6 µM],3%[88.5 µM],?,i
O=C(NCc1ccccc1F)c1nc2sccn2c1-c1ccc(C(F)(F)F)cc1,?,.,3%,32µM*,.
COc1ccccc1Nc1ccnc(N2CCC(NC(C)=O)CC2)n1,?,.,-15%,?,.
O=C1NC(=NC2CCCC2)C2(CCCN(Cc3ccc(F)cc3)C2)N1c1cccnc1 (stereo not given),16µM*,.,4%,-24%,.
CNC(=O)[C@H]1C[C@H](Oc2ccccc2)CN1Cc1cccn1C,4%,-16%,i,?,i
Cc1noc(C)c1S(=O)(=O)N1CCC2(CC1)CC(Cc1ccccc1)CCO2 (stereo not given),?,.,i,?,.
O=C(NCc1ccccc1)c1cnc2n1CCN(Cc1ccc(F)cc1)CC2,?,-11%[70.6 µM],i,28µM*,i
COc1ccc(-c2nc(C3CC3)nc3c2CN(C(=O)c2ccccc2F)CC3)cc1,28µM*,.,i,-10%,.
CCN(CC)Cc1ccc2cc(COC(=O)Nc3ccc(C(=O)NO)cc3)ccc2c1,.,.,15µM*,.,.
CN(C)CCN(C)C(=O)c1cc(-c2ccccc2F)cc2c1OCCN2Cc1cccnc1,?,-3%,i,79µM*,i
